Inconclusive results are not listed. Calls of active or inactive are those of the source. Unless noted, calls come from the whole dose curve; as a rule, active = well fitted curve in either direction with a large enough effect (not every such curve was filed as active); inconclusive = small, poorly fitted or top-dose-only effect, or another doubt; inactive = flat fitted curve, though single readings scatter.
What was measured:
[1] = AP1 Signaling Pathway (AID 357); settings: ME-180 AP-1-bla reporter, EGF-induced, beta-lactamase ratio, 5 h; at 7.69 µM (top of the series) unless noted;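 note: ME-180 reporter cells stimulated with EGF at its EC50 level; % is set by controls: 0 for no effect and ±100 for the full control effect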
Method in brief: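 Cells are seeded overnight, exposed to compound titrations and an EC50 level of EGF for 5 hours at 37 °C, then loaded with CCF4 dye for 2.5 hours. Beta-lactamase activity under the AP-1 element is read as a blue/green ratio.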

[2] = molecular target: Cytochrome P450 1A2 (Homo sapiens) (UniProt P05177); assay: p450-cyp1a2 (AID 410; calls by dose curve; note: potency is the fitted concentration of half-maximal effect)
Method in brief: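 Inhibition was calculated relative to 57 uM furafylline (full inhibition). The reaction used human CYP1A2 at 20nM with Luciferin-ME at its Km, 100uM, driven by an NADPH-regenerating system for 60 min at room temperature.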

[3] = NFAT Signaling Pathway (AID 444); settings: Jurkat NFAT-bla M1, carbachol, beta-lactamase ratio, 5 h; at 7.69 µM (top of the series) unless noted;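 note: carbachol stimulus at about its EC50 of 1 µM final; % is set by controls: 0 for no effect and ±100 for the full control effect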
Method in brief: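 Jurkat cells with NFAT-driven β-lactamase reporter and co-expressed M1 receptor, stimulated with carbachol (final 1 uM, ~EC50), compound titration, 5 h at 37 °C. CCF4 loaded 1 h at RT; 460/530 nm ratio gave %activity and AC50.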

[4] = Stat Signaling Pathway (AID 446); settings: ME-180 SIE beta-lactamase reporter, IL-6 stimulated, 5 h; at 7.69 µM (top of the series) unless noted;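 note: ME-180 cervical cancer cells given 40 pM IL-6 alongside compound; SIE-controlled beta-lactamase reporter measured as 460/530 nm FRET emission ratio; % is set by controls: 0 for no effect and ±100 for the full control effect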
Method in brief: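 ME-180 SIE-bla cells; overnight plating; cpd + IL-6 40 pM, 5 h, 37 C; LiveBLAzer 2.5 h RT; 460/530 nm emission ratio. Normalized to 300 pM IL-6 and 125 nM JAK inhibitor controls.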

[5] = molecular target: Glucocorticoid receptor (Homo sapiens) (UniProt P04150); assay: GR-GFP Redistribution (AID 450;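 active = compounds whose dose series gives a full or clear partial fitted curve of increased nuclear translocation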; note: potency is the fitted concentration of half-maximal effect); settings: U2OS GR-GFP nuclear translocation, laser cytometry, 2 h
[6] = molecular target: Glucocorticoid receptor (Homo sapiens) (UniProt P04150); assay: GR-EFC Redistribution (AID 451; calls by dose curve; note: potency is the fitted concentration of half-maximal effect); settings: CHO-K1 GR-EFC translocation, beta-gal luminescence, 2 h
Method in brief: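 CHO-K1 cells expressing nuclear EA and GR-ED fragments of b-gal; compounds titrated up to 46 uM final, 2 h at 37 C. GR nuclear translocation read as complemented b-gal luminescence after 1 h RT detection.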

[7] = molecular target: Mitogen-activated protein kinase 10 (Mus musculus) (UniProt Q61831); assay: JNK3 AlphaScreen Assay (AID 530);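 note: kinase came from lysate of stimulated human HepG2 cells; signal reports phosphorylation of biotinylated GST-cJun 1-79 at Ser73 with 10 µM ATP; % is set by controls: 0 for no effect and ±100 for the full control effect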
Method in brief: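 qHTS format: compounds tested as titrations against IL-1beta/TNF-alpha-activated HepG2 lysate JNK3 with biotin-GST-cJun substrate and 10 uM ATP at room temperature. Loss of anti-phospho-cJun AlphaScreen signal indicates inhibition.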

[8] = molecular target: 3',5'-cyclic-AMP phosphodiesterase 4B (Homo sapiens) (UniProt Q07343); assay: qHTS Assay for Inhibitors of PDE-IV (AID 607; active = well fitted activation curve with a large enough effect in the main read-out, with a control signal flat, not every such curve was filed as active; note: % of control where 0% means no effect)
Method in brief: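 ACTOne HEK293 cells carry a modified cAMP-gated CNG channel and express endogenous PDE4; plated 1000 cells/well, compounds up to 22.9 uM final. Membrane-potential dye fluorescence (ex 535/em 590) was read; parental cells received 10 uM forskolin + 100 uM RO 20-1724.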

[9] = molecular target: Cytochrome P450 3A4 (Homo sapiens) (UniProt P08684); assay: qHTS Assay for Activators of Cytochrome P450 3A4 (AID 885; active = well fitted curve in the direction sought with a large enough effect; an effect the other way counts as inactive or inconclusive; note: nearly all actives have a fitted effect of over 65% in size)
Method in brief: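 20nM CYP3A4 + 25uM Luciferin-PPXE (=KM), 200mM KPO4; cpd 10 min RT; NADPH regen, 60 min RT; stop w/ detection buffer, 20 min; luminescence. Normalized to 57 uM ketoconazole.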

[10] = Confirmation and Secondary Assay for Modulators of Hemoglobin Beta Chain Splicing at IVS2 654 locus (AID 910; active = well fitted curve in the direction sought with a large enough effect; an effect the other way counts as inactive or inconclusive;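 note: HeLa cells stably carrying EGFP split by mutant beta-globin IVS2-654 intron; % of control where 0% means no effect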)
Method in brief: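 HeLa cells stably expressing EGFP interrupted by β-globin IVS2-654 intron, seeded overnight in Opti-MEM/2% FCS, then treated 2 days at 37 °C. Restored splicing read as total peak GFP intensity per well by laser scanning cytometry (488 nm excitation, 500–520 nm emission); 500 nM antisense PNA as control.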

[11] = Confirmation and Secondary Assay for Modulators of Hemoglobin Beta Chain Splicing at IVS2 705 locus (AID 930; active = well fitted curve in the direction sought with a large enough effect; an effect the other way counts as inactive or inconclusive;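 note: HeLa cells stably expressing the EGFP-705 splicing reporter; GFP fluorescence per well restored by corrected splicing of the IVS2-705 intron in EGFP; % of control where 0% means no effect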)
Method in brief: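 HeLa EGFP-705 reporter; 500 cells/well, o/n 37C 5% CO2; cpd 2 d; 488 ex/500-520 em laser scan; total peak GFP intensity/well. Ref: 500 nM […] antisense PNA.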

[12] = qHTS Assay for Lipid Storage Modulators (AID 1519; calls by dose curve); settings: Drosophila S3 cells, BODIPY lipid droplet/cell ratio, laser cytometry, cells loaded with oleic acid; for activity change, negative = inhibition: at 57.5 µM (top of the series)
Method in brief: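 Cells seeded at 5,000 per well were treated with compounds over a concentration series and loaded with oleic acid (400 uM, as added). Lipid droplet fluorescence (488 nm excitation, 500-530 nm channel) was read by laser-scanning cytometry and normalized to 20 uM Triacsin C.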

[13] = molecular target: Ubiquitin carboxyl-terminal hydrolase 1 (Homo sapiens) (UniProt O94782); assay: Inhibitors of USP1/UAF1: Pilot qHTS (AID 504865; active = well fitted curve in the direction sought with a large enough effect; an effect the other way counts as inactive or inconclusive;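 note: rhodamine fluorescence freed from ubiquitin-rhodamine substrate followed over time; top concentration of the series differs between compounds; % is set by controls: 0 for no effect and ±100 for the full control effect; nearly all actives have a fitted effect of over 35% in size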)
Method in brief: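 In 50mM HEPES pH 7.8 containing 0.5mM EDTA, 1mM TCEP, 0.1 mg/ml BSA and 0.01% Tween-20, 1nM USP1/UAF1 is exposed to compound for 15 min, then Ub-Rho (150nM final) is added and fluorescence is read over time.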

[14] = Primary qHTS for small molecule stabilizers of the endoplasmic reticulum resident proteome: Secreted ER Calcium Modulated Protein (SERCaMP) assay (AID 1508630; active = well fitted curve in the direction sought with a large enough effect; an effect the other way counts as inactive or inconclusive; note: % is set by controls: 0 for no effect and ±100 for the full control effect)
Method in brief: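 GLuc-SERCaMP-expressing SH-SY5Y cells, pretreated 16 h with compound, are challenged with thapsigargin to empty ER calcium stores; after 4 h, coelenterazine is added directly to the medium and luminescence is imaged.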

[15] = molecular target: Lysosomal acid glucosylceramidase (Homo sapiens) (UniProt P04062); assay: Glucocerebrosidase-p2 (AID 348; in the data active = potency below about 10 µM; note: potency is the fitted concentration of half-maximal effect); settings: purified GBA, blue fluorogenic substrate, 40 min
Method in brief: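 Compounds titrated from 0.6 nM upwards against 0.2 nM enzyme in pH 5.9 citric acid/KH2PO4, taurocholate, tween-20; blue fluorogenic substrate 80 uM, 40 min room temperature, stopped and read Ex 365/Em 440 for AC50.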

[16] = molecular target: Cytochrome P450 3A4 (Homo sapiens) (UniProt P08684); assay: qHTS Assay for Inhibitors and Substrates of Cytochrome P450 3A4 (AID 884; active = well fitted curve in the direction sought with a large enough effect; an effect the other way counts as inactive or inconclusive; note: potency is the fitted concentration of half-maximal effect; nearly all actives have a fitted effect of over 50% in size)
Method in brief: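 20 nM human CYP3A4 with 25 uM Luciferin-PPXE (at KM) in 200 mM KPO4, preincubated 10 min with compound; NADPH regeneration started a 60 min RT reaction. Luciferin detected by luminescence, normalized to 57 uM ketoconazole as full inhibition.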

[17] = molecular target: Cytochrome P450 2C19 (Homo sapiens) (UniProt P33261); assay: qHTS Assay for Inhibitors and Substrates of Cytochrome P450 2C19 (AID 899; active = well fitted curve in the direction sought with a large enough effect; an effect the other way counts as inactive or inconclusive; note: potency is the fitted concentration of half-maximal effect; nearly all actives have a fitted effect of over 60% in size)
Method in brief: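 5 nM human CYP2C19 with 10uM Luciferin-H EGE (at KM) in 50mM KPO4, compound preincubated 10 min at 37C, then NADPH regeneration for 60 min at 37C. Luciferin read by luminescence after detection reagent; normalized to 57uM ketoconazole as full inhibition.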

[18] = molecular target: Cytochrome P450 2D6 (Homo sapiens) (UniProt P10635); assay: qHTS Assay for Inhibitors and Substrates of Cytochrome P450 2D6 (AID 891; active = well fitted curve in the direction sought with a large enough effect; an effect the other way counts as inactive or inconclusive; note: potency is the fitted concentration of half-maximal effect; nearly all actives have a fitted effect of over 60% in size)
Method in brief: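 Human CYP2D6 (5 nM) with 30 uM Luciferin-ME EGE (at Km) in 100 mM KPO4, compound preincubated 10 min, then NADPH regeneration system for 60 min at room temperature. Luciferin read by luminescence; normalized to 1.43 uM quinidine.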

[19] = qHTS Assay for Identification of Small Molecule Agonists for Hypoxia Response Element Signaling Pathway (AID 914; active = well fitted activation curve with a large enough effect in the signal ratio, with a control signal flat, not every such curve was filed as active; the % refers to the signal ratio; note: % of control where 0% means no effect); settings: ME-180 (cervical carcinoma) HRE-bla reporter, beta-lactamase ratio, CoCl2, 17 h; activation: stronger effect = higher value
Method in brief: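 Read-out: CCF4 FRET ratio of 460nm to 530nm emission (excitation 405nm) after 2.5 hours at room temperature, taken from HRE-bla ME-180 cells that had been exposed to compound and EC50 CoCl2 for 17 hours.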

[20] = measured here: cell count channel max response
[21] = measured here: lipid channel max response

Cytochrome P450 3A4 (Homo sapiens), sequence (P08684 whole entry, looked up): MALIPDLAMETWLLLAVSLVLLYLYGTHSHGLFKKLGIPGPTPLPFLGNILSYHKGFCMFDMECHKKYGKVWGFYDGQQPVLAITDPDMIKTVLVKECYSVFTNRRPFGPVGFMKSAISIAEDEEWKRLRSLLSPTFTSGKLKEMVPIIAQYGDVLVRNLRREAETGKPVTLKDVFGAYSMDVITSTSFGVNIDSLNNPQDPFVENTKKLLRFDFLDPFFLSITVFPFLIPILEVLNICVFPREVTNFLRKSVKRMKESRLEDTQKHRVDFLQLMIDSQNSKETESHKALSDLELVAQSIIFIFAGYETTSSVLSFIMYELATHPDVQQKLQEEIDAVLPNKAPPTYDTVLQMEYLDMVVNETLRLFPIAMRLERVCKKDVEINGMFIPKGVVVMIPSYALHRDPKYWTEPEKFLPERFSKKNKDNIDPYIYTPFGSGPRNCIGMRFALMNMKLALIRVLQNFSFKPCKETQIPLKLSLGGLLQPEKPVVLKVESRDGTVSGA
Glucocorticoid receptor (Homo sapiens), sequence (P04150 whole entry, looked up, the tested form may be a part): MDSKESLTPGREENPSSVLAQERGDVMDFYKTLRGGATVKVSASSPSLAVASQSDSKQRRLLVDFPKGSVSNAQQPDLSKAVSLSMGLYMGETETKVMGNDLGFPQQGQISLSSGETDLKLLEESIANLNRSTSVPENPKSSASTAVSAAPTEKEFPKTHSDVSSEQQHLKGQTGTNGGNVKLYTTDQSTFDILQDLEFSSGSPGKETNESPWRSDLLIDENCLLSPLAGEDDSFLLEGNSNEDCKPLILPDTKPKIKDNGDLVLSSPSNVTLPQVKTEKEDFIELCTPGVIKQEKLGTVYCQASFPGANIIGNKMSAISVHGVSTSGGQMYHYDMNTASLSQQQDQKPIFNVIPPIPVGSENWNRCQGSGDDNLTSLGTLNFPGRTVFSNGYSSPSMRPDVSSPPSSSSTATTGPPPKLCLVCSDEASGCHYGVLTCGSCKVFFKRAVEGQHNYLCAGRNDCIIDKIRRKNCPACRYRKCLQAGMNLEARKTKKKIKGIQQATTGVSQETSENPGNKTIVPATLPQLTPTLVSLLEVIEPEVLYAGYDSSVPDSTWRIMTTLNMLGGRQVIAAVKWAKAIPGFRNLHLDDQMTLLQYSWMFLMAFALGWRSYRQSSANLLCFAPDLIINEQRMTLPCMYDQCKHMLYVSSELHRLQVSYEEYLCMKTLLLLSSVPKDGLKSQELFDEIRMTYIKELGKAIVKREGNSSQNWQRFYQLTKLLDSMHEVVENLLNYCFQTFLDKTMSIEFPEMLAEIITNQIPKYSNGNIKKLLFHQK
Lysosomal acid glucosylceramidase (Homo sapiens), sequence (P04062 whole entry, looked up): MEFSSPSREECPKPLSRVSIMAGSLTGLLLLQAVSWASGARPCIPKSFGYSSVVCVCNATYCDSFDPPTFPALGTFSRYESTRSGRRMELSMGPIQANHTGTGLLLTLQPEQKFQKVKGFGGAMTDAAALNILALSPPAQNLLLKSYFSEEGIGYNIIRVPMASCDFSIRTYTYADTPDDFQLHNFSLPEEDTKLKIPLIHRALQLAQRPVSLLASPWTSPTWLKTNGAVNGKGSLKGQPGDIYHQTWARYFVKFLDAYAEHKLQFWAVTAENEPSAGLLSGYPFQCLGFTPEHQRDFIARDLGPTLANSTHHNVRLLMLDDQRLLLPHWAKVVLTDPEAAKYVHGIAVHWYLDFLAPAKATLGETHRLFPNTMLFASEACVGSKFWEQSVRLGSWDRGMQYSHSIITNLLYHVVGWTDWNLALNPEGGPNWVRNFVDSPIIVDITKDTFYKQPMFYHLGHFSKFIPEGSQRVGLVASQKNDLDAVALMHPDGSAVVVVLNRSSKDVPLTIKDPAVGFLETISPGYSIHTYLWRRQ
3',5'-cyclic-AMP phosphodiesterase 4B (Homo sapiens), sequence (Q07343 whole entry, looked up): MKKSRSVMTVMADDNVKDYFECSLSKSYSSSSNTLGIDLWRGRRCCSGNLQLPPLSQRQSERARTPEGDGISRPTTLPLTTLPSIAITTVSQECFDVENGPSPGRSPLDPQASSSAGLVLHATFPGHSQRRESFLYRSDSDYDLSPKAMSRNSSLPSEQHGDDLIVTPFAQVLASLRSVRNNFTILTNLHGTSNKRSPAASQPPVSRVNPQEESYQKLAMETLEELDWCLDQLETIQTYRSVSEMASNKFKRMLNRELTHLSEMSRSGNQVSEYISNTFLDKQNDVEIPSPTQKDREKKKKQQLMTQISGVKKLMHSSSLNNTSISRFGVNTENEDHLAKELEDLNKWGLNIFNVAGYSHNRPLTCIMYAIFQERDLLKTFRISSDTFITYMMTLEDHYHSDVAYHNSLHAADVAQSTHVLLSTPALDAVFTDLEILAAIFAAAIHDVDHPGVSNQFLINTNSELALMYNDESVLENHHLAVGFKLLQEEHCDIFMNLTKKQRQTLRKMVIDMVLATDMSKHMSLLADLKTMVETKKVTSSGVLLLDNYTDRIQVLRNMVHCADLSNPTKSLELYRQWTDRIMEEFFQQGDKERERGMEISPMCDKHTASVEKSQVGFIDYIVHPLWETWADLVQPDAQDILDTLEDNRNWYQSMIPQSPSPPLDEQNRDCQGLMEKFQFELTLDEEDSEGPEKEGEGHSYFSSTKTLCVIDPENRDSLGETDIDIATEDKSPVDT
Ubiquitin carboxyl-terminal hydrolase 1 (Homo sapiens), sequence (O94782 whole entry, looked up): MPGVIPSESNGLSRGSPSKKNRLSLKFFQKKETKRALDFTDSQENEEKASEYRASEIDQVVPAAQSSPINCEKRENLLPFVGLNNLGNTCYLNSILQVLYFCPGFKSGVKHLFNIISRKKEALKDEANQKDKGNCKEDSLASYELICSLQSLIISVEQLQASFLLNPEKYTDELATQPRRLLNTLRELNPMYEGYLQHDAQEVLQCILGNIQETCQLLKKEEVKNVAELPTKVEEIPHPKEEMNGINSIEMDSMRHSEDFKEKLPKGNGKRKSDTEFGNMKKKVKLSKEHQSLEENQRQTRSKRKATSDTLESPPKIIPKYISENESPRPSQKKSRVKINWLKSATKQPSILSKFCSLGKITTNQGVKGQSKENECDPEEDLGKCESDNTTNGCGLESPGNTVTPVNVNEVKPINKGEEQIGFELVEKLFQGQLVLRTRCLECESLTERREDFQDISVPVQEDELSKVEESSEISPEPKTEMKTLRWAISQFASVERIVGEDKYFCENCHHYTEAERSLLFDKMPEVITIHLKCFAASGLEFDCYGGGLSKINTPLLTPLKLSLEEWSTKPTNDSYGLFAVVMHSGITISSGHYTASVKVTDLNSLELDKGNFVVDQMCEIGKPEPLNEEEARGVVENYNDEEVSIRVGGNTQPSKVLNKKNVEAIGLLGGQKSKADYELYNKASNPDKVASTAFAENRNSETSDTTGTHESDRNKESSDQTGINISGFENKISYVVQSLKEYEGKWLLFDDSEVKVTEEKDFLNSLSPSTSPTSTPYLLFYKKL
Cytochrome P450 2C19 (Homo sapiens), sequence (P33261 whole entry, looked up): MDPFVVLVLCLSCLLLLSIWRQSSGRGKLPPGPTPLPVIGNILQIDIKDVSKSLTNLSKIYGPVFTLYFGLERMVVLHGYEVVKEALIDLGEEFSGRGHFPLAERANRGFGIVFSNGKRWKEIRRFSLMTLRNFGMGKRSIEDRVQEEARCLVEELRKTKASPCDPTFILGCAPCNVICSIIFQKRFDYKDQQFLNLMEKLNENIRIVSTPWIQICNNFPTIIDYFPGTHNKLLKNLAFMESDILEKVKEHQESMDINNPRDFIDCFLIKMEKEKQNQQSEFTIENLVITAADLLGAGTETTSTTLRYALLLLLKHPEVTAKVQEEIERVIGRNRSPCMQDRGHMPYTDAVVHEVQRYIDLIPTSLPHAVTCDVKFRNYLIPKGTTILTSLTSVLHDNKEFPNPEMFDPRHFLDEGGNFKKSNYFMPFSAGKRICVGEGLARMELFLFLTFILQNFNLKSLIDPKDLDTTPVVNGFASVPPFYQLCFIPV
Cytochrome P450 1A2 (Homo sapiens), sequence (P05177 whole entry, looked up): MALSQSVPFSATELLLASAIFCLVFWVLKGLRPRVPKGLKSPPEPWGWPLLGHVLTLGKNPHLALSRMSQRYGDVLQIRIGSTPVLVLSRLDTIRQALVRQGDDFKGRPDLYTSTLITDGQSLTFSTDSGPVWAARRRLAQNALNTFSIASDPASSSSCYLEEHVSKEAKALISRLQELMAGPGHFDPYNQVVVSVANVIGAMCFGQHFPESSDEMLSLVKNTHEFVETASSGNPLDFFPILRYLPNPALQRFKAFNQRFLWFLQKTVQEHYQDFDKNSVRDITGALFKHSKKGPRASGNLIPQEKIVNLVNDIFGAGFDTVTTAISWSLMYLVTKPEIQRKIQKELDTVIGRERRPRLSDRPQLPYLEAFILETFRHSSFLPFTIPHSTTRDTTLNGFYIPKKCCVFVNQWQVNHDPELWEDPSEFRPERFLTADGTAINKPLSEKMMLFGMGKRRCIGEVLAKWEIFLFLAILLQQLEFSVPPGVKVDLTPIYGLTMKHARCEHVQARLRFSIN
Cytochrome P450 2D6 (Homo sapiens), sequence (P10635 whole entry, looked up): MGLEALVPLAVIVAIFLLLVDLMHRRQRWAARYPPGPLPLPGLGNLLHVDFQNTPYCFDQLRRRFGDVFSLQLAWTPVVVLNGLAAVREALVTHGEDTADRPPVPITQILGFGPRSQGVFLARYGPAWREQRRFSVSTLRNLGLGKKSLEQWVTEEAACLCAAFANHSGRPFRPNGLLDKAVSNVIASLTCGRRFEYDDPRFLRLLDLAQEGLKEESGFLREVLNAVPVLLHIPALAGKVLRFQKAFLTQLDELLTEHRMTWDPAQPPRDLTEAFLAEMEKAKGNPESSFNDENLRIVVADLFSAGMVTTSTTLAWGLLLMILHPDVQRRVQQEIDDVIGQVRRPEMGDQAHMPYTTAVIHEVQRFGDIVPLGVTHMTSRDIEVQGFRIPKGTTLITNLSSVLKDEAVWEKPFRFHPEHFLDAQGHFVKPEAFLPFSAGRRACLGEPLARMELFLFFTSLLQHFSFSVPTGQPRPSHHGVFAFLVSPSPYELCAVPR

N#Cc1cccc(-c2cc(NCc3cccs3)ncn2)c1
-10.3%: max response [12, 20]
inactive: activity change, negative = inhibition [1] -6.14% | activity change, negative = inhibition [3] 12.6% | activity, negative = inhibition [4] -3.35% | Potency [5] > 46 µM | Potency [6] > 46 µM | outcome [7] | Potency [8] | Potency [9] | outcome [10] | outcome [11] | activity change, negative = inhibition [12] 3.14% | Potency [13] | Potency [14]
active: Potency [2] 0.794 µM
-10.9%: max response [12, 21]

COc1ccccc1-c1cncnc1NCc1cccnc1
18.5%: max response [12, 21]
inactive: Potency [15] > 11.4 µM | activity change, negative = inhibition [1] -10.2% | activity change, negative = inhibition [3] -4.56% | activity, negative = inhibition [4] 4% | Potency [5] > 46 µM | Potency [6] > 46 µM | outcome [7] | Potency [8] | Potency [9] | outcome [10] | outcome [11] | activity change, negative = inhibition [12] 7.04% | Potency [13] | Potency [14]
active: Potency [16] 0.501 µM | Potency [17] 3.16 µM
11.1%: max response [12, 20]

CC(C)NC(=O)N1CCC2(CC1)CCN(C(=O)c1csnn1)CC2
-0.0052%: max response [12, 20]
5.7%: max response [12, 21]
inactive: Potency [15] > 11.4 µM | activity change, negative = inhibition [1] -2.2% | activity change, negative = inhibition [3] 6.85% | activity, negative = inhibition [4] -6.49% | Potency [6] > 46 µM | outcome [7] | Potency [8] | activity change, negative = inhibition [12] 1.46% | Potency [14]

COc1ccccc1CN1CC[C@@]2(CCCN(S(C)(=O)=O)C2)C1
13.7%: max response [12, 21]
inactive: Potency [15] > 11.4 µM | activity change, negative = inhibition [1] 1.48% | activity change, negative = inhibition [3] -16.9% | activity, negative = inhibition [4] 5.92% | Potency [6] > 46 µM | outcome [7] | Potency [8] | Potency [9] | activity change, negative = inhibition [12] 4.56% | Potency [14]
active: Potency [18] 0.316 µM
7.77%: max response [12, 20]

COCC(=O)N1CCC[C@@]2(CCN(C(=O)Nc3cccc(F)c3)C2)C1
inactive: Potency [15] > 11.4 µM | activity change, negative = inhibition [1] -14.2% | activity change, negative = inhibition [3] 9.68% | activity, negative = inhibition [4] -1.05% | Potency [6] > 46 µM | outcome [7] | Potency [8] | Potency [9] | activation [19] 8.24% | activity change, negative = inhibition [12] 2.12% | Potency [14]
19.2%: max response [12, 20]
23.6%: max response [12, 21]

N#CCCn1c(=O)cnc2cnc(N3CCOCC3)nc21
inactive: Potency [15] > 11.4 µM | activity change, negative = inhibition [1] -13.7% | activity change, negative = inhibition [3] -0.169% | activity, negative = inhibition [4] 19.5% | Potency [6] > 46 µM | outcome [7] | activity change, negative = inhibition [12] 6.47% | Potency [14]
23.1%: max response [12, 21]
18.1%: max response [12, 20]
